These results are taken from PubChem BioAssay (NCI).

Each structure is given as a SMILES string. Compounds without any hit were thinned out: in the full panel of roughly 83,000, 20% have a hit.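 Single-dose data. Exposure time 48 hours. Values below 10 considered active.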 Values without a mark were called inactive. Active and inactive are the calls of the source.

Test systems include DU-145 prostate; K-562 leukemia; MALME-3M melanoma; MDA-MB-231 breast; RXF 393 renal; SF-268 CNS; SF-295 CNS; SF-539 CNS; UACC-257 melanoma; M14 melanoma; HCT-15 colon; HT29 colon; SNB-75 CNS; SNB-19 CNS; U251 CNS; PC-3 prostate; SK-MEL-5 melanoma; UACC-62 melanoma; LOX IMVI melanoma; SK-MEL-28 melanoma.
Common to all, as to test: NCI-60 one-dose screen, 48 h (100 = growth as untreated, 0 = no growth, -100 = all killed)
What all share (settings): 10 µM

Take `COc1ccc2nc(C)cc(Nc3ccc(Cl)cc3)c2c1`: the growth was 102% with DU-145 prostate; 97.9% in the assay on K-562 leukemia; 114% in the assay on MALME-3M melanoma; 115% in the assay with MDA-MB-231 breast; 118% with RXF 393 renal; 103% in the assay on SF-268 CNS. Also, the growth with SF-295 CNS is 108%; in the assay with SF-539 CNS, 104%; in the assay with UACC-257 melanoma, 99.4%; in the assay with M14 melanoma, 100%; in the assay with HCT-15 colon it was 99.1%; in the assay with HT29 colon, 116%. For the same compound, the growth was 102% in the assay with SNB-75 CNS; 104% in the assay on SNB-19 CNS; 97.1% with U251 CNS; 100% in the assay with PC-3 prostate; 93.7% with SK-MEL-5 melanoma; 99% in the assay on UACC-62 melanoma. Besides, the growth in the assay with LOX IMVI melanoma and with SK-MEL-28 melanoma was 105% each time.
Regarding `CCCc1ccnc(NS(=O)(=O)c2ccc(N)cc2)n1`, the growth in the assay with DU-145 prostate was 117%; in the assay with K-562 leukemia, 54.7%; in the assay with MALME-3M melanoma it was 67.1%; in the assay on MDA-MB-231 breast, 81.9%; in the assay with RXF 393 renal it was 102%; in the assay on SF-268 CNS, 95.6%. The growth with SF-295 CNS is 95.9%; in the assay on SF-539 CNS, 71.8%; with UACC-257 melanoma it was 43.4%; in the assay with M14 melanoma, 95.8%; in the assay with HCT-15 colon it was 105%; in the assay on HT29 colon it was 72.9%. Besides, the growth was 88.2% in the assay with SNB-75 CNS; 76.6% with SNB-19 CNS; 54.6% with U251 CNS; 60.7% with PC-3 prostate; 84.3% with SK-MEL-5 melanoma; 85.7% in the assay on UACC-62 melanoma. Also, the growth is 82.9% in the assay on LOX IMVI melanoma and 78.9% with SK-MEL-28 melanoma.
With `Nc1ncncc1-c1ccc(F)cc1`, the growth in the assay on DU-145 prostate was 115%; in the assay with K-562 leukemia it was 109%; in the assay on MALME-3M melanoma, 112%; in the assay on MDA-MB-231 breast it was 127%; in the assay with RXF 393 renal, 109%; in the assay with SF-268 CNS, 112%. Also, the growth with SF-295 CNS is 100%; in the assay with SF-539 CNS it was 95.6%; in the assay on UACC-257 melanoma, 118%; in the assay on M14 melanoma, 107%; with HCT-15 colon, 103%; in the assay with HT29 colon it was 113%. The growth is 85.3% with SNB-75 CNS; 106% with SNB-19 CNS; 103% in the assay on U251 CNS; 103% in the assay on PC-3 prostate; 104% in the assay with SK-MEL-5 melanoma; 107% in the assay with UACC-62 melanoma. Moreover, the growth was 98.7% in the assay on LOX IMVI melanoma and 115% in the assay on SK-MEL-28 melanoma.
For `Cc1nc(N)sc1Sc1nc2ccc(Cl)cc2c(=O)n1-c1ccc(Oc2ccccc2)cc1`, the growth is 92.5% in the assay with DU-145 prostate; 74.4% in the assay on K-562 leukemia; 95.1% in the assay with MALME-3M melanoma; 89.3% in the assay on MDA-MB-231 breast; 86.4% in the assay with RXF 393 renal; 107% in the assay on SF-268 CNS. The growth in the assay with SF-295 CNS was 67.8%; in the assay on SF-539 CNS it was 93.4%; in the assay with UACC-257 melanoma, 75.7%; with M14 melanoma, 76.6%; with HCT-15 colon, 55.4%; in the assay on HT29 colon, 55.9%. The growth with SNB-75 CNS is 96%; with SNB-19 CNS, 69.4%; in the assay with U251 CNS, 77.2%; in the assay with PC-3 prostate, 48.9%; in the assay on SK-MEL-5 melanoma, 76.1%; with UACC-62 melanoma it was 63.9%. For the same compound, the growth was 75.5% in the assay on LOX IMVI melanoma and 95.1% in the assay with SK-MEL-28 melanoma.
As for `FC(F)(F)c1ccc(-c2cnc(Cl)nc2NC2CCCCCC2)cc1`, the growth with DU-145 prostate is 59.7%; with K-562 leukemia it was 11.9%; in the assay with MALME-3M melanoma it was -42.8% (active); in the assay on MDA-MB-231 breast, 47.4%; in the assay on RXF 393 renal it was 31.3%; with SF-268 CNS, 39.4%. The growth is -45.6% (active) in the assay with SF-295 CNS; 75.1% with SF-539 CNS; -10.3% (active) with UACC-257 melanoma; 21.8% in the assay on M14 melanoma; 75.7% with HCT-15 colon; 19.1% in the assay on HT29 colon. The growth was 49.9% with SNB-75 CNS; 31.2% in the assay on SNB-19 CNS; 5.17% (active) in the assay on U251 CNS; 1.08% (active) in the assay with PC-3 prostate; -8.26% (active) in the assay on SK-MEL-5 melanoma; 16.2% with UACC-62 melanoma. Further, the growth with LOX IMVI melanoma was 27.9%; with SK-MEL-28 melanoma it was 37.6%.
For the compound `Nc1nc2c(nnn2C2CC(O)C(CO)O2)c(=O)[nH]1` (stereo not given), the growth in the assay on DU-145 prostate is 21.8%; in the assay on K-562 leukemia it was 40.5%; with MALME-3M melanoma, 79.5%; in the assay on MDA-MB-231 breast it was 58.5%; in the assay with RXF 393 renal, 50.6%; in the assay on SF-268 CNS, 50.2%. The growth in the assay with SF-295 CNS was 56.4%; in the assay with SF-539 CNS it was 33.4%; with UACC-257 melanoma it was 77.7%; in the assay with M14 melanoma, 40%; with HCT-15 colon, 41.6%; in the assay on HT29 colon it was 51.4%. Further, the growth with SNB-75 CNS was 61.8%; with SNB-19 CNS it was 94.3%; in the assay on U251 CNS, 54.3%; in the assay with PC-3 prostate, 26.5%; with SK-MEL-5 melanoma, 87%; with UACC-62 melanoma, 25%. The results for the growth with LOX IMVI melanoma and in the assay on SK-MEL-28 melanoma were 19.5% and 87.5%, respectively.
With `COc1ccc(-c2[nH]ncc2/C=C/c2cc(C(F)(F)F)[nH]c(=O)n2)cc1`, the growth in the assay on DU-145 prostate was 108%; in the assay on K-562 leukemia, 86.7%; in the assay with MALME-3M melanoma it was 76.1%; in the assay on MDA-MB-231 breast, 103%; in the assay on RXF 393 renal, 125%; in the assay on SF-268 CNS it was 97.5%. In addition, the growth with SF-295 CNS was 94.7%; with SF-539 CNS it was 86.7%; in the assay on UACC-257 melanoma, 98.3%; in the assay on M14 melanoma, 98.7%; in the assay on HCT-15 colon, 97%; in the assay on HT29 colon, 99.1%. Moreover, the growth in the assay with SNB-75 CNS was 88%; in the assay with SNB-19 CNS, 91%; with U251 CNS, 88.5%; with PC-3 prostate, 98.7%; with SK-MEL-5 melanoma, 93.7%; in the assay on UACC-62 melanoma, 102%. Further, the growth with LOX IMVI melanoma was 87.4%; in the assay on SK-MEL-28 melanoma it was 114%.
For the compound `O=[N+]([O-])c1ccc(Br)o1`, the growth in the assay on DU-145 prostate is 101%; in the assay on K-562 leukemia it was 106%; in the assay with MALME-3M melanoma, 104%; with MDA-MB-231 breast, 107%; with RXF 393 renal, 106%; in the assay on SF-268 CNS, 95.9%. The growth was 98.8% in the assay with SF-295 CNS; 98.6% in the assay on SF-539 CNS; 110% with UACC-257 melanoma; 104% in the assay on M14 melanoma; 105% with HCT-15 colon; 95.8% with HT29 colon. Also, the growth with SNB-75 CNS is 97.5%; in the assay on SNB-19 CNS it was 107%; in the assay with U251 CNS it was 103%; with PC-3 prostate it was 98.8%; in the assay with SK-MEL-5 melanoma, 96.9%; in the assay on UACC-62 melanoma it was 103%. The results for the growth in the assay on LOX IMVI melanoma and with SK-MEL-28 melanoma were 93.9% and 104%, respectively.
